Cruzain inh Det: qHTS Assay for Promiscuous and Specific Inhibitors of Cruzain (with detergent); Potency, µM, for the others: max response, negative = inhibition, actives largely listed as inhibitors; purified cruzain, Z-FR-AMC fluorescence, 0.01% Triton; AID 1478, 2009; Cruzipain (Trypanosoma cruzi), P25779; 200,000 tested, 0.43% active;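 further: plate controls were neutral wells for no effect and buffer without enzyme for full effect; nearly all actives have a fitted effect of over 40% in size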
Target sequence (P25779 123-467 limits assumed): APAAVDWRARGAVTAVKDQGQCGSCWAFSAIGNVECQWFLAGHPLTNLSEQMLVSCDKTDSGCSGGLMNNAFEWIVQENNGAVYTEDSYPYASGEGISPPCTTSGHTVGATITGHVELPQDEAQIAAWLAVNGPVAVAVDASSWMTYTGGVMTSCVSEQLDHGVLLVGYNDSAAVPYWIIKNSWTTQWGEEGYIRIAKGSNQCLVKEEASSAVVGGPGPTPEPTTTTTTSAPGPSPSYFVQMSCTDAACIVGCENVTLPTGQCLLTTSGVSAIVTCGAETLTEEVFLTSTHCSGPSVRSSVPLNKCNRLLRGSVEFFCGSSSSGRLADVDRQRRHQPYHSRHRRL
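Cruzain (1.5 nM) preincubated 15 min at RT with compound in 100 mM sodium acetate pH 5.5, 5 mM DTT, 0.01% Triton X-100. Reaction started with 2 uM Z-FR-AMC; AMC fluorescence (ex 360/em 450 nm) change over 60 s gave rate.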
Cruzain inh noDet: qHTS Assay for Promiscuous and Specific Inhibitors of Cruzain (without detergent) | Cruzipain (Trypanosoma cruzi), P25779 | purified cruzain, Z-FR-AMC fluorescence, no detergent | Potency, µM, without a hit: max response, negative = inhibition, most hits filed as inhibitors | 200,000 tested, 2.3% active;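 further: plate controls were enzyme without inhibitor for no effect and buffer without enzyme for full effect; nearly all actives have a fitted effect of over 40% in size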
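Purified cruzain at 1.5 nM, pre-incubated 15 min with compound at room temperature in 100 mM sodium acetate pH 5.5, 5 mM DTT, 0.00005% Triton X-100. Reaction started with 2 uM Z-FR-AMC; AMC fluorescence increase over 60 s gives rate.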
Starred values were filed as active, the others as inactive. An excerpt weighted towards active compounds, which were near 2.5% of everything screened. The call rests on the fitted dose curve; in most records, active means well fitted curve in the direction sought with a large enough effect; inconclusive means small, poorly fitted or top-dose-only effect, or another doubt; inactive means no such curve, though single readings can be large; an effect the other way counts as inactive or inconclusive. Potency means the concentration at half of the fitted maximal effect.

`CCOC(=O)C1=C(O)C(=O)N(c2ccc(S(N)(=O)=O)cc2)C1c1ccc(OC)cc1` (configuration not stated) gave Cruzain inh Det 1% and Cruzain inh noDet -1%.
For COc1ccc(C(=O)Nc2ccc(NC(=O)c3cccs3)cc2)cc1Cl the results were Cruzain inh Det 3% and Cruzain inh noDet 7.9µM*.
For COCCNc1oc(/C=C/c2ccc(F)cc2)nc1C#N the results were Cruzain inh Det 22µM* and Cruzain inh noDet 20µM*.
For Cc1c(C(=O)OCc2ccccc2)[nH]c2c1C(=O)CC(c1ccc(Cl)cc1)C2 (configuration not stated) the results were Cruzain inh Det 0% and Cruzain inh noDet 7.9µM*.
`O=C(Oc1ccc2ccccc2c1)c1cncc(Br)c1` gave Cruzain inh Det 3% and Cruzain inh noDet inconclusive.
COc1ccc(-c2nnc(-c3cc4ccccc4oc3=O)o2)cc1 was read as Cruzain inh Det -1% and Cruzain inh noDet 16µM*.
Screening O=C(/C=C/c1ccc(Cl)c([N+](=O)[O-])c1)Nc1ccc(N2CCCC2)c(Cl)c1 returned Cruzain inh Det -2% and Cruzain inh noDet 20µM*.
`N#Cc1ccccc1CSc1nnc2ccc3ccccc3n12` gave Cruzain inh Det -2% and Cruzain inh noDet -4%.
For CCCC(=O)OCCNc1cc(SCc2ccco2)c2nonc2c1[N+](=O)[O-] the results were Cruzain inh Det 25µM* and Cruzain inh noDet -30%.
For Cc1nc(S/C(=C/c2ccc(-c3ccc(Cl)cc3)o2)C(=O)O)n[nH]1 the results were Cruzain inh Det -2% and Cruzain inh noDet 13µM*.
Screening CC(C)(C)OC(=O)N[C@@H](Cc1c[nH]c2ccccc12)c1nnc(SCC(N)=O)o1 returned Cruzain inh Det 3% and Cruzain inh noDet 13%.
Screening COC(=O)c1cccc(C23CC4(C2)[C@H](CN(C)[C@@H]4c2ccccc2)C3c2ccc(Cl)nc2)c1 (some centres not stated) returned Cruzain inh Det -1% and Cruzain inh noDet -9%.
`O=c1[nH]c2cc(Br)cnc2nc1/C=C(\O)c1ccc(F)cc1` gave Cruzain inh Det 4% and Cruzain inh noDet 25µM*.
For CCOc1ccccc1/C=N/NC(=O)Cc1csc(Nc2cccc(C(F)(F)F)c2)n1 the results were Cruzain inh Det -2% and Cruzain inh noDet 10µM*.
Screening COc1ccc(-n2c(SCc3nc(-c4ccc(C)cc4)no3)nnc2-c2ccccc2)cc1 returned Cruzain inh Det -6% and Cruzain inh noDet inconclusive.
For Cc1cccc(NC(=O)CN2C(=O)N/C(=C/c3cc(C)n(C(C)C)c3C)C2=O)c1 the results were Cruzain inh Det -4% and Cruzain inh noDet -20%.
`O=C(NC1CCCC1)C(c1ccsc1)N(C(=O)Cc1cccs1)c1ccccc1` (configuration not stated) gave Cruzain inh Det 10% and Cruzain inh noDet 10µM*.
CC(=O)OCC(=O)[C@@]1(O)[C@H](C)C[C@@H]2[C@H]3CCC4=CC(=O)C=C[C@]4(C)[C@]3(F)[C@@H](O)C[C@@]21C was read as Cruzain inh Det -1% and Cruzain inh noDet -2%.
O=C(/C=C/c1ccc(Br)cc1)c1ccc(NC2=NCCCS2)cc1 was read as Cruzain inh Det -17% and Cruzain inh noDet inconclusive.
CCOC(=O)c1ccc(N2C(=O)c3n[nH]c(-c4ccco4)c3C2c2ccc(OCC)cc2)cc1 (configuration not stated) was read as Cruzain inh Det -29% and Cruzain inh noDet 14%.
For Cc1ccc(C)c(NC(=O)C(Sc2ncnc3ccccc23)c2ccccc2)c1 (configuration not stated) the results were Cruzain inh Det 2% and Cruzain inh noDet 0%.
`C=CCN(CC=C)S(=O)(=O)c1ccc(NC(=S)NC(=O)c2ccc(-c3ccccc3)cc2)cc1` gave Cruzain inh Det 1% and Cruzain inh noDet -8%.
Screening CCCN(CCC)c1nc(N)nc(-c2cc(Cl)ccc2OC)n1 returned Cruzain inh Det -5% and Cruzain inh noDet inconclusive.
CC1=C(c2ccc(F)cc2)S(=O)(=O)N=C1N1CCC(C(=O)NCCc2ccco2)CC1 was read as Cruzain inh Det -1% and Cruzain inh noDet 23%.
`COc1cc(OC)cc(N2C(=O)N(Cc3ccc(C(C)(C)C)cc3)c3ccccc3S2(=O)=O)c1` gave Cruzain inh Det 1% and Cruzain inh noDet 4µM*.
`CCc1ccc(-n2nc3cc(C)c(NC(=O)c4cc(Cl)ccc4OC)cc3n2)cc1` gave Cruzain inh Det 0% and Cruzain inh noDet -4%.
Screening COc1ccccc1C(=O)NCC(=O)OCC(=O)c1ccc2c(c1)-c1ccccc1C2 returned Cruzain inh Det inconclusive and Cruzain inh noDet 10µM*.
Screening O=C(Nc1ccc2c(c1)CCC2)c1cc(S(=O)(=O)N2CCN(c3ccccc3)CC2)ccc1Cl returned Cruzain inh Det 1% and Cruzain inh noDet 4µM*.
For Cc1ccc(C(=O)NC(=S)Nc2ccccc2N2CCCC2)cc1[N+](=O)[O-] the results were Cruzain inh Det -9% and Cruzain inh noDet -21%.
Screening CCc1cccc(NC(=O)CCNS(=O)(=O)c2ccc3c(c2)CCN3C(C)=O)c1 returned Cruzain inh Det -2% and Cruzain inh noDet 0%.
`Cc1ccc(OCC(=O)Nc2ccc(N3CCCC3)cc2)cc1C` gave Cruzain inh Det inconclusive and Cruzain inh noDet 2.5µM*.
For Cc1cccc(OCC(=O)Nc2ccc(N3CCCC3)cc2)c1C the results were Cruzain inh Det inconclusive and Cruzain inh noDet 3.2µM*.
N#C/C(=C\c1ccccc1[N+](=O)[O-])c1nc(C2CC2)cs1 was read as Cruzain inh Det -7% and Cruzain inh noDet 7%.
Cc1ccc(C)c(Oc2nc3c(c(=O)n(C)c(=O)n3C)n2Cc2ccccc2)c1 was read as Cruzain inh Det -2% and Cruzain inh noDet -4%.
`CCOC(=O)c1c(NC(=O)c2cc(-c3ccc(Cl)cc3)on2)sc(C)c1C` gave Cruzain inh Det -4% and Cruzain inh noDet 11%.
CCCCn1c(=O)[nH]c(=O)c2c1nc(COc1ccc(C#N)cc1)n2CCC was read as Cruzain inh Det 5% and Cruzain inh noDet -6%.
Cc1ccc(C)c(CN2C(=O)c3ccccc3S(=O)c3ccc(C(=O)NCCc4ccc(Cl)cc4)cc32)c1 (configuration not stated) was read as Cruzain inh Det 0% and Cruzain inh noDet 6.3µM*.
O=C(CCC1N=C2c3ccccc3N=C(SCC(=O)Nc3cccc(Cl)c3)N2C1=O)NCc1ccco1 (configuration not stated) was read as Cruzain inh Det -8% and Cruzain inh noDet 25%.
`CCOc1ccc(Cl)cc1C1CC(=O)Nc2cc(OC)c(OC)c(OC)c21` (configuration not stated) gave Cruzain inh Det -1% and Cruzain inh noDet -7%.
`COc1ccc(NC(=O)CSc2nc3c(oc4ccccc43)c(=O)n2-c2ccc(C)c(C)c2)cc1` gave Cruzain inh Det -1% and Cruzain inh noDet inconclusive.
Screening O=C(NCc1nc2ncc(Br)cc2[nH]1)c1ccccc1 returned Cruzain inh Det -1% and Cruzain inh noDet -11%.
Screening CCN(C(=O)CCn1cnc2onc(-c3ccc(F)cc3)c2c1=O)c1ccc(OC)cc1 returned Cruzain inh Det -1% and Cruzain inh noDet -14%.
O=C(Oc1ccc([N+](=O)[O-])cc1)c1cccnc1 was read as Cruzain inh Det -4% and Cruzain inh noDet 9%.
